TIM10 inh – growth inhibitors of isogenic TIM10 control yeast, primary screen, counter-screen for tim10-1 yeast inhibitor project, luminescence, uHTS | hit rate 1.4% among 330,000 | S. cerevisiae TIM10 strain growth, BacTiter-Glo luminescence, 24 h | inhibition, % at 10 µM;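 active means inhibition of 40% or more at the single tested concentration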;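 further: wild-type TIM10 isogenic control strain grown at permissive 25 °C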
PfHsp90 set2 – growth inhibition of PfHsp90-expressing yeast, primary screen, antimalarial PfHsp90 inhibitor project, S. cerevisiae, BacTiter-Glo luminescence, single point, set 2 | BacTiter-Glo ATP, 48 h; yeast lacking PDR1 and PDR3 efflux regulators | hit rate 0.32% among 310,000 | inhibition, % at 9.4 µM;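 active means every replicate shows inhibition above about 80%, whatever the replicate mean, limit read from the data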;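 further: 0% = DMSO neutral controls and 100% = 20 µM radicicol positive controls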
tim23-1 inh – growth inhibitors of tim23-1 mutant yeast, primary screen, luminescence, uHTS. inhibition, % at 20 µM. AID 463212, 2010. S. cerevisiae tim23-1 growth, BacTiter-Glo luminescence, 24 h. hit rate 1.3% among 330,000;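 active means growth inhibition of the mutant yeast at or above 50%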;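 further: temperature-sensitive mutant grown at 25 °C; plate controls were DMSO-treated mutant yeast for no effect and medium wells lacking yeast for full effect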
Rce1 inhib – yeast Rce1p protease inhibitors, primary screen, biochemical, fluorescence, cell-free homogeneous | CAAX prenyl protease 2 (Saccharomyces cerevisiae (strain ATCC 204508 / S288c)), Q03530 | yeast membranes, quenched prenylated peptide cleavage fluorescence | calls only | AID 2563, 2010 | hit rate 0.27% among 290,000;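 active means fall in fluorescence gain of 50% or more versus controls, with final raw signal at or below 3038400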;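 further: plate controls were neutral control wells for no effect and wells lacking membranes for full effect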
Target sequence (Q03530 whole entry, looked up): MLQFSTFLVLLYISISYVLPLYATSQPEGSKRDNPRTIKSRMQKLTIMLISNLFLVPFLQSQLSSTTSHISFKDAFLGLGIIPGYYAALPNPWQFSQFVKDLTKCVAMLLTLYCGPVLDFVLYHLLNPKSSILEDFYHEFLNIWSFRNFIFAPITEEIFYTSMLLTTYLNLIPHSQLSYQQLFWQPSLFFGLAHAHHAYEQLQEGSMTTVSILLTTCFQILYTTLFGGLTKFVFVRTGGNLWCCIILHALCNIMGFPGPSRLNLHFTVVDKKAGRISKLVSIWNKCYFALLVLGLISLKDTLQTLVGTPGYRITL
tim10-1 inh – growth inhibitors of tim10-1 mutant yeast, primary screen, luminescence, uHTS; S. cerevisiae tim10-1 ts strain growth, BacTiter-Glo, 24 h; inhibition, % at 20 µM; hit rate 2.2% among 330,000; AID 463190, 2010;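 active means inhibition of at least 40%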;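 further: mutant grown at 25 °C; 0% = DMSO wells with yeast and 100% = wells holding no yeast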
tim10-1 conf – growth inhibitors of tim10-1 mutant yeast, confirmation, single concentration, luminescence, S. cerevisiae. S. cerevisiae tim10-1 ts strain growth, BacTiter-Glo, 24 h. inhibition, % at 20 µM. shares compounds with tim10-1 inh. hit rate 56% among 7,400;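 active means inhibition of yeast growth at or above a set limit in either of two repeat tests at 20 µM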;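 further: tim10-1 mutant grown at permissive 25 °C to find synthetic lethal compounds; 0% = DMSO yeast wells and 100% = medium wells without yeast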
An asterisk follows results filed as active; i = inactive; . = no result shown. Compounds with a hit are over-represented: about 3.7% of the library has one in this group of screens.

SMILES	TIM10 inh	PfHsp90 set2	tim23-1 inh	Rce1 inhib	tim10-1 inh	tim10-1 conf
CNC(=O)C1CCN(S(=O)(=O)c2c(C)noc2/C=C/c2ccc(OC)cc2)CC1	0	-13	12	i	13	.
Cn1nnnc1SCC(=O)C(C)(C)C	-21	-7	1	i	-7	.
C/C(=N\Nc1cc(N2CCOCC2)nc(C)n1)c1ccc(F)cc1	0	-4	19	i	18	.
CC(CCc1ccccc1)NC(=O)COC(=O)c1ccc(S(C)(=O)=O)c([N+](=O)[O-])c1 (configuration not stated)	4	-24	18	i	46*	14
CCN1C(=O)/C(=C\N(C)C)c2ccccc21	2	.	-1	i	14	.
CCc1ccccc1NC(=O)CSc1nnc(C2CC2)n1CC1CCCO1 (configuration not stated)	-14	-15	10	i	7	.
CCN(CC)c1ncn(Cc2c(Cl)cccc2Cl)c2ncnc1-2	9	-21	39	i	42*	36*
Cc1nc(-c2ccccc2)sc1-c1n[nH]c(=S)n1C	26	.	38	i	48*	12
O=C(NCCCCc1ccccc1)Nc1ccc(F)cc1F	-3	19	-4	i	-21	.
COc1cc(Br)cc(/C=N/NC(=O)Cc2ccccc2)c1O	29	6	37	i	3	.
COc1ccc([C@H]2[C@H]3C=CC[C@@H](C)[C@@H]3C(=O)N2Cc2ccccc2)cc1Cl	31	-17	38	i	42*	30
O=C(Cc1cccc(NC(=O)C2CCCN(C(=O)C3CCCC3)C2)c1)Nc1ccc(C(=O)N2CCOCC2)cc1 (configuration not stated)	.	-6	.	.	.	.
O=c1oc2ccccc2cc1NCc1ccccc1O	11	-49	38	i	41*	7
Cc1cnc(C(=O)N2CCCC(N3CCN(c4cccc(C(F)(F)F)c4)CC3)C2)cn1 (configuration not stated)	15	0	18	i	14	.
O=[N+]([O-])c1ccc(C(=S)N2CCN(c3ccc(F)cc3)CC2)cc1	21	-2	35	i	43*	26
CC(C)(C)NC(=O)C(c1cccs1)N(Cc1ccc(F)cc1)C(=O)c1csnn1 (configuration not stated)	10	17	23	i	43*	11
Cc1ccc(C2N(C)C(=O)c3ccccc3N2C)cc1 (configuration not stated)	-3	6	-1	i	0	.
COc1ccccc1N1CCN(Cc2ccc(OC)c(OC)c2OC)CC1	-8	3	-18	i	9	.
O=C(NCC1CCCCC1)c1ccc([N+](=O)[O-])cc1	-1	6	18	i	8	.
CC1(C)CC[C@]2(C(=O)O[C@@H]3OC(CO)[C@@H](O)[C@H](O)[C@H]3O)CC[C@]3(C)C(=CCC4[C@@]5(C)CC[C@H](O[C@@H]6OC(C(=O)O)[C@@H](O)[C@H](O)[C@H]6O)C(C)(C)C5CC[C@]43C)[C@@H]2C1 (some centres not stated)	1	12	28	.	40*	22
COc1cccc(C(C(=O)NC2CCCC2)N(CC2CCCO2)C(=O)Cc2cccs2)c1 (configuration not stated)	14	10	12	i	45*	21
NC(=O)C1(N2CCCCC2)CCN(C(=O)NC2CCCCC2)CC1	10	10	-3	i	2	.
CCOc1ccc(-n2c(SCc3nc(-c4ccc(C)cc4)no3)nnc2-c2ccncc2)cc1	39	.	25	i	35	.
CO/N=C/c1ccc(Oc2ccc([N+](=O)[O-])cc2[N+](=O)[O-])c(OC)c1	7	6	41	i	44*	34*
Oc1cc(-c2ccccc2)c2ccccc2c1	7	-114	47	i	54*	51*
SMILES	TIM10 inh	PfHsp90 set2	tim23-1 inh	Rce1 inhib	tim10-1 inh	tim10-1 conf
O=C(CN1CCN(c2nc(-c3ccc(F)cc3)cs2)CC1)Nc1ccc2c(c1)OCO2	6	-17	27	i	46*	27
Cc1cc(C)c(N=Cc2c(O)n(-c3nccs3)c(=O)c3ccccc23)c(C)c1	36	-22	42	i	41*	32*
NC(=O)COc1ccc(C(=O)/C=C2/C(=O)Nc3ccccc32)cc1	35	5	30	i	34	.
CCC(=O)Nc1ccc(C(=O)OCc2ccc(Cl)c(Cl)c2)cc1	4	-19	3	i	10	.
Cc1cc(C)cc(OCCCOc2cccc3cccnc23)c1	27	2	37	i	42*	33*
O=C1NC(=O)C(=C2CCCCCC2)S1	9	-40	7	i	2	.
Cc1c(C)n(C)c2ccc(C(=O)Nc3cccc4ccccc34)cc12	24	-19	38	i	43*	32*
COc1ccc(OC)c2sc(N3CCN(C(=O)c4ccc5ncsc5c4)CC3)nc12	21	6	29	i	50*	21
Cc1cc(C)nc(N(C#N)Cc2cccc3ccccc23)n1	6	7	32	i	48*	35*
C=CCSc1nc2ccccc2n1C(=O)/C=C/c1ccc(OC)c(OC)c1	.	20	.	i	.	.
Cc1cc(O)c2c(-c3ccccc3)cc(=O)oc2c1	31	-11	47	.	32	.
CCc1nc(SCC(=O)Nc2cc(OC)ccc2OC)c2c(C)c(C)sc2n1	-6	30	8	i	-2	.
COc1ccc(C(=O)N(C)Cc2ccccc2)cc1Br	-11	.	5	i	8	.
CCCc1nnc2c(N(C)S(=O)(=O)c3ccc(C)cc3)nc3ccccc3n12	18	9	16	i	40*	10
Cc1nnc2c(NCCc3ccccc3)nc3ccccc3n12	-6	-11	22	i	26	.
COc1cc(/C=N/N2C(=O)c3ccccc3NC2(C)c2cccc([N+](=O)[O-])c2)cc(Br)c1O (configuration not stated)	31	4	30	i	44*	21
O=C(NCc1ccc(OC(F)(F)F)cc1)C1CCC(=O)N(C2CC2)C1 (configuration not stated)	0	-29	-5	i	4	.
CC(C)Oc1ccc(CNC(=S)N/N=C/c2ccc([N+](=O)[O-])cc2)cc1	-2	-6	-3	i	43*	22
Cc1cc(C)cc(OCC(=O)N2N=C(C(F)(F)F)CC2(O)C(C)(C)C)c1 (configuration not stated)	15	-4	46	i	46*	34*
O=C(CSCC(=O)N1CCCCC1)Nc1nc(-c2ccc(Cl)s2)cs1	22	108*	43	i	41*	36*

Assay outcomes (PubChem BioAssay)
